Assay results from PubChem BioAssay (Tox21).
Values joined by “and” are separate entries in the source; they are usually repeats but may differ in a detail not shown here. Equal values may be shown once. Records with an inconclusive call do not appear. Where a call stands in place of a potency, no number is given. More than one record can exist for a structure, and the calls need not agree. Active and inactive are the calls of the source. Unless noted, the call rests on the fitted dose curve; in most records, active means well fitted curve in the direction sought with a large enough effect in the repeat runs; inconclusive means weak or mixed curves; inactive means no such curve, though single readings can be large; an effect the other way counts as inactive or inconclusive.

Columns and labels:
[1] = qHTS assay to identify small molecule antagonists of the estrogen receptor alpha (ER-alpha) signaling pathway using the BG1 cell line in the presence of 0.1 nM 17-beta-estradiol - cell viability counter screen (AID 1259241); further: nearly all actives have a fitted effect of over 40% in size; further: potency means the concentration at half of the fitted maximal effect
Procedure, shortened: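 The cell line endogenously expresses full-length ER-alpha and carries four EREs driving luciferase. Cells are cultured 5 days hormone-free, treated 22 hr with compounds and 0.1 nM estradiol, then viability is read by fluorescence.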

[2] = qHTS assay to identify small molecule antagonists of the androgen receptor (AR) signaling pathway using the MDA cell line in the presence of 0.5 nM R1881 - cell viability counter screen (AID 1259242); further: nearly all actives have a fitted effect of over 45% in size; further: potency means the concentration at half of the fitted maximal effect
Procedure, shortened: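 Live-cell protease fluorescence, CellTiter-Fluor, 30 min at 37C. Cells: MDA-kb2, 3,000/well, preincubated 5 hr. Compounds plus 0.5 nM R1881 final, 16 hr, 37C, 0% CO2.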

[3] = target: Androgen receptor (Homo sapiens) (UniProt P10275); assay: qHTS assay to identify small molecule antagonists of the androgen receptor (AR) signaling pathway using the MDA cell line in the presence of 0.5 nM R1881 (AID 1259243); further: nearly all actives have a fitted effect of over 50% in size; further: potency means the concentration at half of the fitted maximal effect
Chain of Androgen receptor (Homo sapiens) (P10275 whole entry, looked up): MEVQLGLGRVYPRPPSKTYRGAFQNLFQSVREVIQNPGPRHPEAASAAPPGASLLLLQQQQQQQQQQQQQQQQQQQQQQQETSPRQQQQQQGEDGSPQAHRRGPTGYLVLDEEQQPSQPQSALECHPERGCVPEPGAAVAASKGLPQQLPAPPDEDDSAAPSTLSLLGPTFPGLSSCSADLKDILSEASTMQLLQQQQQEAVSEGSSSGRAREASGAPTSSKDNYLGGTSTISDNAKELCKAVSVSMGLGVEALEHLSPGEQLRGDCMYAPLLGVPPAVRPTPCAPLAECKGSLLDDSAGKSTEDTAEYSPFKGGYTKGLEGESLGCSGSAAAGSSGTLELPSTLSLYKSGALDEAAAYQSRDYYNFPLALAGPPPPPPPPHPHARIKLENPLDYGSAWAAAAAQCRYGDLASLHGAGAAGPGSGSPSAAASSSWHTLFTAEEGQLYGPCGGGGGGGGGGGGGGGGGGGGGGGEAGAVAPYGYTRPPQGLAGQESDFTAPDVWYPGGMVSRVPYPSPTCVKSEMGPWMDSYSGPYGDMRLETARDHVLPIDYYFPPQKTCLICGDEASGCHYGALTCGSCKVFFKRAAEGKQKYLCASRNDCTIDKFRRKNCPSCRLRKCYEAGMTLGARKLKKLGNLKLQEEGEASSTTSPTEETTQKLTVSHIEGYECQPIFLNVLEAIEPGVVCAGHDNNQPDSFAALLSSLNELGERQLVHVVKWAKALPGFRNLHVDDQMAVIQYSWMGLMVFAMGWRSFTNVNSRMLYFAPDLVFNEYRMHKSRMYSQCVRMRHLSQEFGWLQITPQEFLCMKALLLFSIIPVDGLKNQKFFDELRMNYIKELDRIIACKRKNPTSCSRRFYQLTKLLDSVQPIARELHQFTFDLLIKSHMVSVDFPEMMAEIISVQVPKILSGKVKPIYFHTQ
Procedure, shortened: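 MDA-kb2, MMTV-luc (AR/GR elements); 3,000 cells/well; cpd + 0.5 nM R1881 final; 16 hr 37C, 0% CO2; ONE-Glo 30 min RT; luminescence.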

[4] = target: Estrogen receptor (Homo sapiens) (UniProt P03372); assay: qHTS assay to identify small molecule antagonists of the estrogen receptor alpha (ER-alpha) signaling pathway using the BG1 cell line in the presence of 0.1 nM 17-beta-estradiol (AID 1259244); further: nearly all actives have a fitted effect of over 50% in size; further: potency means the concentration at half of the fitted maximal effect
Chain of Estrogen receptor (Homo sapiens) (P03372 whole entry, looked up): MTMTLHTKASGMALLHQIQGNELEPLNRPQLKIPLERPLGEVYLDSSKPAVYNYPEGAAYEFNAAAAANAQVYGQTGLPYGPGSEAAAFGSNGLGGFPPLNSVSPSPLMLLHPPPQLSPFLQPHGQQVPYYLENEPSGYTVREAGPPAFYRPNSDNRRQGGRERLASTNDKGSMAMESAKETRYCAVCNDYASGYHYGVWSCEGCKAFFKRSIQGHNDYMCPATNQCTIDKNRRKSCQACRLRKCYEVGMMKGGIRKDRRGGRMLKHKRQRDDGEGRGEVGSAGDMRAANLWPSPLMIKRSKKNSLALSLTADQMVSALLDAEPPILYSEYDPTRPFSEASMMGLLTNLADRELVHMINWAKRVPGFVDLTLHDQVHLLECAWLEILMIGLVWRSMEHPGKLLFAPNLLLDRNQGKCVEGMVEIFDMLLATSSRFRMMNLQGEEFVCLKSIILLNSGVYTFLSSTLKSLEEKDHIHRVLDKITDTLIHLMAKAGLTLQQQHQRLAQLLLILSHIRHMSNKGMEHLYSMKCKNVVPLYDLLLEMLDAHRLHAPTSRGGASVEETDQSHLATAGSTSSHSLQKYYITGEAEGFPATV
Procedure, shortened: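 Luminescence after ONE-Glo (30 min, room temperature) measured ERE-luciferase activity in VM7Luc4E2 cells treated 22 h with compound and 0.1 nM final 17beta-estradiol as stimulator.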

[5] = qHTS assay to identify small molecule HDAC inhibitors (AID 1259364); further: potency means the concentration at half of the fitted maximal effect;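 further: wild-type HCT-116 cells with endogenous class I/II HDAC activity; nearly all actives have a fitted effect of over 45% in size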
Procedure, shortened: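 HCT-116 (wild type), 1,500 cells/well, overnight; compound 2 hr 37C 5% CO2; HDAC-Glo I/II reagent 30 min RT; luminescence readout.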

[6] = qHTS assay to identify small molecule HDAC inhibitors - cell viability counter screen (AID 1259365); further: nearly all actives have a fitted effect of over 50% in size; further: potency means the concentration at half of the fitted maximal effect
Procedure, shortened: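 Viability readout: CellTiter-Glo luminescence. Wild-type HCT-116 cells, 2hr compound treatment following overnight attachment at 37 C.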

[7] = qHTS assay to identify small molecule agonists of the sonic hedgehog signaling (Shh) pathway - cell viability counter screen (AID 1259366); further: nearly all actives have a fitted effect of over 50% in size; further: potency means the concentration at half of the fitted maximal effect
Procedure, shortened: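 Viability measured fluorometrically (CellTiter-Fluor, 1hr, 37C) in 3T3 Gli1-Luc reporter cells after 23hr compound exposure within a 24hr incubation at 37C/5% CO2.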

[8] = qHTS assay to identify small molecule antagonists of the sonic hedgehog signaling (Shh) pathway - cell viability counter screen (AID 1259367); further: nearly all actives have a fitted effect of over 55% in size; further: potency means the concentration at half of the fitted maximal effect
Procedure, shortened: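 Tox21 library chemicals were tested on a Gli1-Luc NIH/3T3 clone (2,000 cells/well) stimulated by conditioned medium; viability was quantified as fluorescence from CellTiter-Fluor reagent added at 23 hr.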

[9] = qHTS assay to identify small molecule agonists of the sonic hedgehog signaling (Shh) pathway (AID 1259368; calls by dose curve;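 further: NIH/3T3-derived 3T3Gli1-Luc cells carrying a stable Gli1-driven firefly luciferase reporter; series mostly up to about 92 µM; nearly all actives have a fitted effect of over 15% in size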)
Procedure, shortened: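 Read-out: firefly luciferase luminescence from a Gli1 response element reporter stably integrated in NIH/3T3-derived 3T3Gli1-Luc cells, measured 30 min at room temperature after reagent addition. Compound exposure lasted 24 hr at 37 C, 5% CO2.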

[10] = qHTS assay to identify small molecule phospholipidosis (PLD) inducers (AID 1259344; active means well fitted curve in the direction sought with a large enough effect; an effect the other way counts as inactive or inconclusive)
Procedure, shortened: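 Image-based: LipidTOX Red pit count/intensity per well and per cell; HepG2, 24 h compound at 37 C, PFA fixation, Hoechst counterstain.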

Compound	Potency [1]	Potency [2]	Potency [3]	Potency [4]	Potency [5]	Potency [6]	Potency [7]	Potency [8]	Potency [9]	Potency [10]
CC(C)(O)CCC(C)(C)O	inactive	inactive	inactive	inactive	inactive	inactive	inactive	inactive	inactive	
COc1cc(C(=S)N2CCOCC2)ccc1O	inactive	inactive	inactive	inactive	inactive	inactive	inactive	inactive	inactive	inactive
NCCCCCC(=O)O	inactive	inactive		inactive	inactive	inactive	inactive	inactive	inactive	inactive
Nc1cc(Cl)c(-c2cc(Cl)c(N)cc2Cl)cc1Cl	inactive	inactive	4.32 µM (active) and 2.17 µM (active)	24.3 µM (active) and 34.4 µM (active)	inactive	inactive		54.4 µM (active) and 38.6 µM (active)	inactive	
CC(C)CCOCc1ccccc1	inactive	inactive	inactive	inactive	inactive	inactive	inactive	inactive	inactive	
O=C(O)Cn1cnnn1	inactive	inactive	inactive	inactive	inactive	inactive	inactive	inactive	inactive	
NC(N)=Nc1nc(CSCC/C(N)=N/S(N)(=O)=O)cs1	inactive	inactive		inactive	inactive	inactive	inactive	inactive	inactive	inactive
COc1nc(C)nc(Cl)c1NC1=NCCN1	inactive	inactive		inactive	inactive	inactive	inactive	inactive	inactive	inactive
O=C1NCC2(CCN(CCc3ccccc3)CC2)O1	inactive	inactive		inactive	inactive	inactive	inactive	inactive	inactive	inactive
CCN(CC)C(=O)Nc1ccc(OCC(O)CNC(C)(C)C)c(C(C)=O)c1 (stereo not drawn)	inactive	inactive	inactive	inactive	inactive	inactive	inactive	inactive	inactive	inactive
CCC(C)(Oc1ccc(C2(c3ccc(OC(C)(CC)C(=O)O)cc3)CCCCC2)cc1)C(=O)O (stereo not drawn)	inactive	inactive	inactive	inactive	inactive	inactive	inactive	inactive	inactive	inactive
O=Cc1ccc(Cl)cc1	inactive	inactive	inactive		inactive	inactive	inactive	inactive	inactive	
CCOc1ccccc1C(N)=O	inactive	inactive	inactive	inactive	inactive	inactive	inactive	inactive	inactive	inactive
CCCNC(C)C(=O)Nc1ccccc1C (stereo not drawn)	inactive	inactive		inactive	inactive	inactive	inactive	inactive	inactive	inactive
OCC(CO)N[C@H]1C[C@](O)(CO)[C@@H](O)[C@H](O)[C@H]1O	inactive	inactive	inactive	inactive	inactive	inactive	inactive	inactive	inactive	inactive
CC1COC(=O)O1 (stereo not drawn)	inactive	inactive	inactive	inactive	inactive	inactive	inactive	inactive	inactive	
Cc1ccc(-c2cc(C(F)(F)F)nn2-c2ccc(S(N)(=O)=O)cc2)cc1	inactive	inactive	54.3 µM (active) and 68.6 µM (active)	inactive	inactive	inactive	60.9 µM (active) and 61.1 µM (active) and inactive	54.3 µM (active) and 61.1 µM (active) and inactive	inactive	inactive
Cc1ccc(S(=O)(=O)Oc2ccc(N=Nc3ccc(-c4ccc(N=Nc5c(O)ccc6cc(S(=O)(=O)O)cc(S(=O)(=O)O)c56)c(C)c4)cc3C)cc2)cc1	21.8 µM (active) and 14.1 µM (active)	27.4 µM (active) and 17.8 µM (active)	17.3 µM (active) and 20 µM (active)		inactive		24.4 µM (active) and 15.9 µM (active)	24.4 µM (active) and 20 µM (active)	inactive	
COC(=O)c1cccc(C(=O)OC)c1	inactive	inactive	inactive	inactive	inactive	inactive	inactive	inactive	inactive	
Nc1nc(=S)c2[nH]cnc2[nH]1	inactive	inactive	inactive	inactive	inactive	inactive	inactive	inactive	inactive	inactive

Compound	Potency [1]	Potency [2]	Potency [3]	Potency [4]	Potency [5]	Potency [6]	Potency [7]	Potency [8]	Potency [9]	Potency [10]
CC1=CC(=O)c2ccccc2C1=O	48.6 µM (active)	43.3 µM (active)	21.7 µM (active) and 29.8 µM (active)	30.6 µM (active) and 29.8 µM (active)	inactive	68.6 µM (active) and inactive	13.7 µM (active) and 13.3 µM (active)	27.3 µM (active) and 13.3 µM (active)	inactive	inactive
CN1C(=O)c2ccc([N+](=O)[O-])cc2C1=O	inactive	inactive	inactive	inactive	inactive	inactive	inactive	inactive	inactive	
CCCC(=O)c1ccccc1	inactive	inactive	inactive		inactive	inactive	inactive	inactive	inactive	
CC(=O)Nc1ccc(C(=O)CCl)cc1	inactive	inactive and 54.5 µM (active)	inactive and 54.5 µM (active)		inactive	inactive	21.7 µM (active)	inactive	inactive	
CCC[C@H](N[C@@H](C)C(=O)N1[C@H](C(=O)O)C[C@@H]2CCCC[C@@H]21)C(=O)OCC	inactive	inactive		inactive	inactive	inactive	inactive	inactive	inactive	inactive
O=c1n(CC2CO2)c(=O)n(CC2CO2)c(=O)n1CC1CO1 (stereo not drawn)	inactive	inactive		inactive	inactive	inactive	61.1 µM (active)	30.5 µM (active) and 48.6 µM (active)	inactive	inactive
BrC1CCC(Br)C(Br)CCC(Br)C(Br)CCC1Br (stereo not drawn)	inactive	inactive	inactive	inactive	inactive	inactive	inactive	inactive	inactive	
Cc1c(O)cccc1C(=O)N[C@@H](CSc1ccccc1)[C@H](O)CN1C[C@H]2CCCC[C@H]2C[C@H]1C(=O)NC(C)(C)C	8.41 µM (active) and 15 µM (active)	59.5 µM (active) and 26.6 µM (active)	18.8 µM (active)		inactive	inactive	1.5 µM (active) and 1.88 µM (active)	2.37 µM (active) and 3.76 µM (active)	inactive	inactive
CCCCCCCCCCCCCC[P+](CCCC)(CCCC)CCCC	60.8 µM (active) and 30.6 µM (active)	27.1 µM (active) and 21.7 µM (active)	1.08 µM (active) and 1.72 µM (active)	2.71 µM (active) and 4.33 µM (active)	inactive	68.2 µM (active) and 68.6 µM (active)	27.1 µM (active)	30.5 µM (active) and 30.6 µM (active)	inactive	
CCC(C)(C)C(=O)O[C@H]1C[C@@H](C)C=C2C=C[C@H](C)[C@H](CC[C@@H]3C[C@@H](O)CC(=O)O3)[C@H]21	inactive	inactive		inactive	inactive	inactive	inactive	inactive	inactive	inactive
Cc1cc(OCCOCC[N+](C)(C)Cc2ccccc2)ccc1C(C)(C)CC(C)(C)C	inactive	43 µM (active) and 26.6 µM (active)	13.6 µM (active) and 13.3 µM (active)	60.8 µM (active) and 29.8 µM (active)	inactive	inactive	48.3 µM (active)		inactive	inactive
CCN(CC)C(=S)SSC(=S)N(CC)CC	inactive	inactive	122 nM (active) and 39.5 nM (active) and 106 nM (active)	243 nM (active) and 279 nM (active)	inactive	inactive	243 nM (active) and 99.2 nM (active) and 596 nM (active)	433 nM (active) and 1.25 µM (active) and 2.66 µM (active)	inactive	inactive
COc1ccc(Cc2cnc(N)nc2N)cc1OC	inactive	inactive	inactive	inactive	inactive	inactive	inactive	inactive	inactive	inactive
C#CC(C)(CC)OC(=O)c1ccccc1C(=O)O (stereo not drawn)	inactive	inactive	inactive	inactive	inactive	inactive	inactive	inactive	inactive	
CCc1ccc(C(c2ccc(CC)cc2)C(Cl)Cl)cc1	inactive	inactive	49.3 µM (active)	inactive	inactive	inactive	inactive	inactive	inactive	
NC(=Nc1ccccc1)Nc1ccccc1	inactive	inactive		10.9 µM (active)	686 nM (active) and inactive	inactive	inactive	inactive	inactive	inactive
NCCO	inactive	inactive		inactive	inactive	inactive	inactive	inactive and 43.3 µM (active)	inactive	inactive
CCCCCC(=O)O[C@]1(C(C)=O)CC[C@H]2[C@@H]3CCC4=CC(=O)CC[C@]4(C)[C@H]3CC[C@@]21C	inactive	43 µM (active)		48.2 µM (active)	inactive	inactive	inactive	68.1 µM (active) and inactive	inactive	inactive
CCCCN(CCO)CCCC	inactive	inactive		inactive	inactive	inactive	inactive	inactive	inactive	
CN(C)c1ccc2nc3ccc(=[N+](C)C)cc-3sc2c1	26.2 µM (active) and 27.3 µM (active) and 29.8 µM (active)	6.11 µM (active) and 1.88 µM (active)		26.2 µM (active) and 27.3 µM (active) and 29.8 µM (active)	11.7 µM (active) and 10.9 µM (active) and 13.3 µM (active)	11.7 µM (active) and 24.3 µM (active) and 11.9 µM (active)	26.2 µM (active) and 43.3 µM (active) and 29.8 µM (active)	54.5 µM (active)	inactive	inactive
